Data reported in ChEMBL document CHEMBL3433997, “St. Jude Leishmania screening dataset” (2016).

What follows are compounds tested against Solute carrier family 2, facilitated glucose transporter member 1 (Homo sapiens) (UniProt P11166) (assay: ST_JUDE_LEISH: Cytotoxicity at 2uM final concentration against transgenic Leishmania Mexicana promastigotes LmGLUT1 that are glucose transport deficient and complemented with the human glucose transporter GLUT1. Activity is measured by DNA content using SYBR green in vitro).
Solute carrier family 2, facilitated glucose transporter member 1 (Homo sapiens), sequence (P11166 whole entry): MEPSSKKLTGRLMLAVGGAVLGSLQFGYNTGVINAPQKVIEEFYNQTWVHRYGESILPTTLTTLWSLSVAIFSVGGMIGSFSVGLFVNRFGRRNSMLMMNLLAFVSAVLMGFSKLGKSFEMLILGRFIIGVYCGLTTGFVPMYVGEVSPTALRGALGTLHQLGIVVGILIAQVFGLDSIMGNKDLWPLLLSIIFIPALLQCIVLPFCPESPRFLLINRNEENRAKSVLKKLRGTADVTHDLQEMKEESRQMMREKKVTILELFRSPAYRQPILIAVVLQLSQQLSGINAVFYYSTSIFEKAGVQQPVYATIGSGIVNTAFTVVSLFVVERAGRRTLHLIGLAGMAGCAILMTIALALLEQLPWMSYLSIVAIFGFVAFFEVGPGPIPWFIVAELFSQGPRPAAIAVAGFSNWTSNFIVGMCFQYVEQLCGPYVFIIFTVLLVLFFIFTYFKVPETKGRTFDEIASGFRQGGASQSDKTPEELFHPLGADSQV
Format: functional
`Cc1ccn2c(N(Cc3ccccc3)C(=O)c3ccc(Cl)c(Cl)c3)c(-c3ccccc3)nc2c1` showed an inhibition of 4.28%. `COc1cc2c(cc1OC)C(C(=O)Nc1cc(OC)c(OC)c(OC)c1)C(c1ccc(SC)cc1)N(C)C2=O` (centres undefined) was tested, and the inhibition was 1.51%. `O=C(Cc1ccc(NC(=O)c2ccc(O)c(-c3ccc(Cl)c(Cl)c3)c2)cc1)NCc1cccc(C(F)(F)F)c1` showed an inhibition of 2.33%. `Cc1cc(N/N=C/c2ccccc2[N+](=O)[O-])c2cc(F)ccc2n1` showed an inhibition of 2.14%. With `O=c1cc(NCCCN(Cc2cc3c(Cl)cc(Cl)cc3[nH]2)Cc2cc3c(Cl)cc(Cl)cc3[nH]2)[nH]c2ccccc12` the inhibition was 9.06%. With `COc1ccc(-c2cc(-c3ccc(S(C)(=O)=O)cc3)cnc2N)cn1` the inhibition was 1.1%. Work on `Cc1cc(OCCCNc2nc(NCCc3ccc(O)cc3)nc(N3CCNCC3)n2)c(Cl)c(C)c1Cl` yielded an inhibition of 0.58%. `CCCCNC(=O)c1[nH]c2c(NC(=O)COc3ccccc3)cccc2c1-c1cccc(NC(=O)C(N)CO)c1` (centres undefined) gave an inhibition of 10.1%. For `CCNc1cc(C)nc(Nc2ccc(NC(=O)c3ccccc3Br)cc2)n1`, the inhibition was 8.09%. `COc1c(C2CCN(CCCCNC(=O)c3cccc(-c4ccc(C(F)(F)F)cc4)c3)CC2)ccc2c1CCCC2` showed an inhibition of 2.51%. Work on `COc1ccccc1NC(=O)Nc1cccc(-c2cccc(-c3nc4cccc(C)c4[nH]3)c2)c1` yielded an inhibition of -1.43%. Work on `CCCNC(=O)C1Cc2c([nH]c3ccc(Br)cc23)C2(CCN(CCc3ccccc3)CC2)N1` (centres undefined) yielded an inhibition of -1.4%. `NCC(=O)NC12CC3CC(CC(C3)C1)C2` gave an inhibition of 1.01%. In the case of `Cc1ccc(NC(=O)c2ccc3ncccc3c2)cc1OC1CCN(Cc2ccsc2)C1` (centres undefined), the inhibition is reported as 3.87%.
